In assay [1] the target is Lysosomal acid glucosylceramidase (Homo sapiens) (UniProt P04062). Description: Glucocerebrosidase-p2 (AID 348; in the data active = potency below about 10 µM; also: potency is read from the fitted curve at half-maximal effect). Conditions: purified GBA, blue fluorogenic substrate, 40 min. Put shortly: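 Compounds titrated from 0.6 nM upwards against 0.2 nM enzyme in pH 5.9 citric acid/KH2PO4, taurocholate, tween-20; blue fluorogenic substrate 80 uM, 40 min room temperature, stopped and read Ex 365/Em 440 for AC50.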

Assay [2] is described as follows: AP1 Signaling Pathway (AID 357).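 Also: ME-180 reporter cells stimulated with EGF at its EC50 level; % is scaled to controls: 0 for no effect and ±100 for the full control effect.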 As to conditions: ME-180 AP-1-bla reporter, EGF-induced, beta-lactamase ratio, 5 h; at 7.69 µM (top of the series) unless noted. The procedure, abridged:
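Read-out was the 460nm/530nm emission ratio (excitation 405nm) after CCF4 loading for 2.5 hours at room temperature. Cells carried an AP-1-driven beta-lactamase reporter, were stimulated with EC50 EGF plus compound for 5 hours, and AC50 values came from titrations.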

Assay [3] is described as follows: NFAT Signaling Pathway (AID 444).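 Also: carbachol stimulus at about its EC50 of 1 µM final; % is scaled to controls: 0 for no effect and ±100 for the full control effect.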 As to conditions: Jurkat NFAT-bla M1, carbachol, beta-lactamase ratio, 5 h; at 7.69 µM (top of the series) unless noted. The procedure, abridged: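 Jurkat cells with NFAT-driven β-lactamase reporter and co-expressed M1 receptor, stimulated with carbachol (final 1 uM, ~EC50), compound titration, 5 h at 37 °C. CCF4 loaded 1 h at RT; 460/530 nm ratio gave %activity and AC50.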

The nature of assay [4]: Stat Signaling Pathway (AID 446).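 Also: ME-180 cervical cancer cells given 40 pM IL-6 alongside compound; SIE-controlled beta-lactamase reporter measured as 460/530 nm FRET emission ratio; % is scaled to controls: 0 for no effect and ±100 for the full control effect.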 As to conditions: ME-180 SIE beta-lactamase reporter, IL-6 stimulated, 5 h; at 7.69 µM (top of the series) unless noted. Put shortly:
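Screening format detects activators and inhibitors alike: ME-180 SIE-bla cells stimulated at 40 pM IL-6 for 5 hrs with compound, then dual-emission beta-lactamase read at 405 nm excitation.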

Assay [5] addresses Glucocorticoid receptor (Homo sapiens) (UniProt P04150). The experiment in a line: GR-GFP Redistribution (AID 450;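 active = compounds whose dose series gives a full or clear partial fitted curve of increased nuclear translocation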; also: potency is read from the fitted curve at half-maximal effect). As to conditions: U2OS GR-GFP nuclear translocation, laser cytometry, 2 h.
The target is the same in assay [6]. Description: GR-EFC Redistribution (AID 451; calls by dose curve; also: potency is read from the fitted curve at half-maximal effect). As to conditions: CHO-K1 GR-EFC translocation, beta-gal luminescence, 2 h. The procedure, abridged:
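CHO-K1 cells expressing nuclear EA and GR-ED fragments of b-gal; compounds titrated up to 46 uM final, 2 h at 37 C. GR nuclear translocation read as complemented b-gal luminescence after 1 h RT detection.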

The target of assay [7] is Mitogen-activated protein kinase 10 (Mus musculus) (UniProt Q61831). Description: JNK3 AlphaScreen Assay (AID 530).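 Also: kinase came from lysate of stimulated human HepG2 cells; signal reports phosphorylation of biotinylated GST-cJun 1-79 at Ser73 with 10 µM ATP; % is scaled to controls: 0 for no effect and ±100 for the full control effect.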 As to conditions: JNK3 lysate, c-Jun phosphorylation; series mostly up to 11.4 µM. Put shortly: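 Pre-activated (IL-1β/TNFα) JNK3 in HepG2 lysates phosphorylates biotin-GST-cJun(1-79), 10 uM ATP; anti-phospho-cJun(Ser73) AlphaScreen read at room temperature, pH 7.6 Tris buffer. Compounds pre-incubated 15 min as titrations.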
On the technique in general: Bead proximity is the source of the signal in Alpha formats.

Assay [8] concerns the target 3',5'-cyclic-AMP phosphodiesterase 4B (Homo sapiens) (UniProt Q07343). The experiment in a line: qHTS Assay for Inhibitors of PDE-IV (AID 607; active = well fitted activation curve with a large enough effect in the main read-out, with a control signal flat, not every such curve was filed as active; also: % of control where 0% means no effect). As to conditions: HEK293 ACTOne CNG channel cells, membrane potential fluorescence; series mostly up to 22.9 µM. The procedure, abridged: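 The readout is membrane depolarisation from a cAMP-sensing CNG channel, detected with a potential dye at ex 535/em 590. Cells were HEK293-derived (endogenous PDE-IV) at 1000 cells/well, titrated up to 22.9 uM final.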

Structures are written as SMILES. Unmarked numbers belong to inactive results. Results filed as inconclusive are left out. Calls of active or inactive are those of the source. Unless noted, calls follow the shape of the dose curve; as a rule, active = well fitted curve in either direction with a large enough effect (not every such curve was filed as active); inconclusive = small, poorly fitted or top-dose-only effect, or another doubt; inactive = flat fitted curve, though single readings scatter.

Chain of Glucocorticoid receptor (Homo sapiens) (P04150 whole entry, looked up): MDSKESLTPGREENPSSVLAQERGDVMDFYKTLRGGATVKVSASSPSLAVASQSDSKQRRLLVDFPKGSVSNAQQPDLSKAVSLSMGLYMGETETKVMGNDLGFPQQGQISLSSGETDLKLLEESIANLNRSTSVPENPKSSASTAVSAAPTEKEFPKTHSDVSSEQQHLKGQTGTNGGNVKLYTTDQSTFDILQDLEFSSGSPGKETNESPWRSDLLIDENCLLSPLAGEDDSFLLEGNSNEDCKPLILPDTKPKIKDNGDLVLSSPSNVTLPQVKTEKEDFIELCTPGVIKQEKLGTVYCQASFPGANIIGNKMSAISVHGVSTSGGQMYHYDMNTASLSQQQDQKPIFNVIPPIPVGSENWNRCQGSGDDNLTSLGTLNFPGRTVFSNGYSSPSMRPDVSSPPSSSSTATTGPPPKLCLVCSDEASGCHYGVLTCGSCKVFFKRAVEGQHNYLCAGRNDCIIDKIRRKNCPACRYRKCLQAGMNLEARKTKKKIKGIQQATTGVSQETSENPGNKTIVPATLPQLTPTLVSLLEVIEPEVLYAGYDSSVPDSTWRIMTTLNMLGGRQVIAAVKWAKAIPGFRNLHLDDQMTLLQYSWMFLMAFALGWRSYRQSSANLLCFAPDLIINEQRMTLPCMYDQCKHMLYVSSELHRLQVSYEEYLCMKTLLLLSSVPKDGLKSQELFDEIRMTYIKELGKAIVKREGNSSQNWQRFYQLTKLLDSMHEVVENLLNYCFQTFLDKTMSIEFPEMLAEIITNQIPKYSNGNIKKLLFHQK
Chain of Lysosomal acid glucosylceramidase (Homo sapiens) (P04062 whole entry, looked up): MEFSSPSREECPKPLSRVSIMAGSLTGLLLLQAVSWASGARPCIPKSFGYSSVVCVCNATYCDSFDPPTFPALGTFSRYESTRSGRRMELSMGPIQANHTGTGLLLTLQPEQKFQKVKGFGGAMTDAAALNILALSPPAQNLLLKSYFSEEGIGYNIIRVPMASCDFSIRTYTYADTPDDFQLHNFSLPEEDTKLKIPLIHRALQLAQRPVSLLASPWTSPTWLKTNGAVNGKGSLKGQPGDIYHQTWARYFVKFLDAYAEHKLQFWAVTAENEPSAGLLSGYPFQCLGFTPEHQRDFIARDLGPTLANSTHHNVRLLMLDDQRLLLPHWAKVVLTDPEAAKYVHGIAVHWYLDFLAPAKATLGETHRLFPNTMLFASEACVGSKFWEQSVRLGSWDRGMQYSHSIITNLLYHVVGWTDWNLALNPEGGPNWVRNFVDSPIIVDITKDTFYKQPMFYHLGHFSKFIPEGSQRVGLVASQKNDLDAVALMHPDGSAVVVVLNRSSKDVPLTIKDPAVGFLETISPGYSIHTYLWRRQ
Chain of 3',5'-cyclic-AMP phosphodiesterase 4B (Homo sapiens) (Q07343 whole entry, looked up): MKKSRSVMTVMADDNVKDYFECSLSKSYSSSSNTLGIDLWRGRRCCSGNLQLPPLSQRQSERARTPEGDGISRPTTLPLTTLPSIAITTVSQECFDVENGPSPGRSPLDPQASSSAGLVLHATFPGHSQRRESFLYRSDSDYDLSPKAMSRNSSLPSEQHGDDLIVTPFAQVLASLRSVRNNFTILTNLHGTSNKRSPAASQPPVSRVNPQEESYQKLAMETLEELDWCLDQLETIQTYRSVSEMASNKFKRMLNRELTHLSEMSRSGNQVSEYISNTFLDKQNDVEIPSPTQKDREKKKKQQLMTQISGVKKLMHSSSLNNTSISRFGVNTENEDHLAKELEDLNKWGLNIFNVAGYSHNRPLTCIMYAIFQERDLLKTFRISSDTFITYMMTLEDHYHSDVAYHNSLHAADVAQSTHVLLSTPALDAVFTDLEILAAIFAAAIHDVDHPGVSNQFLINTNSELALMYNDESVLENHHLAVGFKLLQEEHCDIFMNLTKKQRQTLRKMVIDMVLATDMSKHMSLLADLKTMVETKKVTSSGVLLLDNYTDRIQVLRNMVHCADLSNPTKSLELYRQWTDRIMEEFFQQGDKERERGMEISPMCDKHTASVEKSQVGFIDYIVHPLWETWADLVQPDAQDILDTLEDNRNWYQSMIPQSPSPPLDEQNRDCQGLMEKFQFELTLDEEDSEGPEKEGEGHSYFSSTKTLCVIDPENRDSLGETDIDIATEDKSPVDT

On to `N#CC(=NCCO)C1=C(O)c2ccccc2C1=O`, for which the Potency is > 11.4 µM in assay [1], > 46 µM in assay [5] and > 9.22 µM in assay [6]. Besides, the activity change, negative = inhibition in assay [2] was -1.5%; in assay [3], 17.6%. In addition, in assay [4], the activity, negative = inhibition is 10.7%. Further, the Potency result in assay [7] and in assay [8] was “inactive” each time.
Take `CN1CCN(c2ncc3nc(CCc4ccccc4)c(=O)n(CCC#N)c3n2)CC1`: the Potency was > 11.4 µM in assay [1], > 9.22 µM in assay [5] and > 46 µM in assay [6]. For the same compound, the activity change, negative = inhibition in assay [2] was -1.24%; in assay [3], -8.66%. In addition, the activity, negative = inhibition in assay [4] was -3.93%. Besides, the Potency result in assay [7] and in assay [8] was “inactive” each time.
For `Cc1ccc(CN2CCN(Cc3ccc(C)o3)[C@@H](C)C2)o1`, the Potency in assay [1] was > 11.4 µM; in assay [5], > 46 µM; in assay [6], > 9.22 µM. Besides, the activity change, negative = inhibition was -2.23% in assay [2] and -7.45% in assay [3]. Also, the activity, negative = inhibition in assay [4] is 1.61%. The Potency result in assay [7] and in assay [8] was “inactive” each time.
Take `COc1ccc([C@H](O)c2ccccn2)cc1`: the Potency was > 11.4 µM in assay [1], > 46 µM in assay [5] and > 9.22 µM in assay [6]. Further, the figures for the activity change, negative = inhibition in assay [2] and in assay [3] were -0.268% and 2.24%, respectively. For the same compound, the activity, negative = inhibition in assay [4] is 9.75%. Also, the Potency result in assay [7] and in assay [8] was “inactive” each time.
In the case of `N[C@@H](CCCCO)C(=O)O`, the Potency in assay [1] is > 11.4 µM; in assay [5], > 46 µM; in assay [6], > 9.22 µM. Moreover, the values for the activity change, negative = inhibition in assay [2] and in assay [3] were 4.11% and -3.02%, respectively. Further, the activity, negative = inhibition in assay [4] is -3.96%. The Potency entry in assay [7] and in assay [8] was “inactive” each time.
Consider `C[C@H](CCC(=O)O)[C@H]1CC[C@@H]2[C@@H]3CC[C@H]4C[C@@H](O)CC[C@@]4(C)[C@@H]3C[C@H](O)[C@@]21C`, for which the Potency was > 11.4 µM in assay [1], > 46 µM in assay [5] and > 9.22 µM in assay [6]. In addition, the activity change, negative = inhibition in assay [2] was 4.11%; in assay [3], 27.2%. In addition, the activity, negative = inhibition in assay [4] was 2.1%. The Potency entry in assay [7] and in assay [8] was “inactive” each time.
For the compound `NC(=O)N/N=C1\CC[C@H](O)C[C@@H]1CC(=O)O`, the Potency in assay [1] was > 11.4 µM; in assay [5], > 46 µM; in assay [6] it was > 9.22 µM. In addition, the activity change, negative = inhibition in assay [2] was 11.5%; in assay [3], 5.67%. The activity, negative = inhibition in assay [4] is 0.119%. Further, the Potency entry in assay [7] and in assay [8] was “inactive” throughout.
For the compound `OCCSCc1cc(Cl)cc(Cl)c1O`, the Potency in assay [1] is > 11.4 µM; in assay [5], > 46 µM; in assay [6] it was > 9.22 µM. In addition, the values for the activity change, negative = inhibition in assay [2] and in assay [3] were -3.03% and 14.2%, respectively. Also, in assay [4], the activity, negative = inhibition was 17.5%. For the same compound, the Potency result in assay [7] and in assay [8] was “inactive” in each case.
In the case of `NNS(=O)(=O)c1cc(C(=O)O)cc(C(=O)O)c1`, the Potency in assay [1] is > 11.4 µM; in assay [5], > 46 µM; in assay [6], > 9.22 µM. Moreover, the activity change, negative = inhibition in assay [2] is 4.57%; in assay [3] it was 14.9%. The activity, negative = inhibition in assay [4] is 3.48%. Further, the Potency entry in assay [7] and in assay [8] was “inactive” in each case.
Consider `Nc1nc(SCC(=O)c2ccc(Br)cc2)c2[nH]cnc2n1`, for which the Potency in assay [1] was > 11.4 µM; in assay [5], > 46 µM; in assay [6] it was > 9.22 µM. Besides, the activity change, negative = inhibition was -11.1% in assay [2] and 23.5% in assay [3]. Moreover, the activity, negative = inhibition in assay [4] is 1.94%. For the same compound, the Potency result in assay [7] and in assay [8] was “inactive” throughout.
In the case of `C(CCc1nnc2c(n1)CCCC2)Cc1nnc2c(n1)CCCC2`, the Potency in assay [1] is > 11.4 µM; in assay [5] it was > 46 µM; in assay [6] it was > 9.22 µM. For the same compound, the results for the activity change, negative = inhibition in assay [2] and in assay [3] were 6.86% and -8.87%, respectively. The activity, negative = inhibition in assay [4] was 0.257%. In addition, the Potency entry in assay [7] and in assay [8] was “inactive” in each case.
With `C=CCSc1nc2c(N)ncnc2n1[C@@H]1O[C@H](CO)[C@@H](O)[C@@H]1O`, the Potency in assay [1] is > 11.4 µM; in assay [5] it was > 46 µM; in assay [6] it was > 9.22 µM. For the same compound, the activity change, negative = inhibition in assay [2] is 4.59%; in assay [3] it was 2.7%. Further, in assay [4], the activity, negative = inhibition was -1.09%. Also, the Potency result in assay [7] and in assay [8] was “inactive” each time.
With `O=C1c2ccccc2-c2ccc(N=[N+]([O-])c3ccc4c(c3)C(=O)c3ccccc3-4)cc21`, the Potency in assay [1] is > 11.4 µM; in assay [5], > 46 µM; in assay [6] it was > 9.22 µM. In addition, the activity change, negative = inhibition in assay [2] is 5.38%; in assay [3] it was 10.2%. Moreover, in assay [4], the activity, negative = inhibition is 7.21%. The Potency result in assay [7] and in assay [8] was “inactive” each time.
As to `C[C@H](Br)C(=O)Nc1ccc(C(=O)O)c(O)c1`, the Potency was > 11.4 µM in assay [1], > 46 µM in assay [5] and > 9.22 µM in assay [6]. For the same compound, the activity change, negative = inhibition in assay [2] was 1.78%; in assay [3], -22.6%. The activity, negative = inhibition in assay [4] was -4.23%. For the same compound, the Potency result in assay [7] and in assay [8] was “inactive” in each case.
For `O=C1c2cccc(O)c2C(=O)c2c(O[C@@H]3O[C@H](CO)[C@@H](O)[C@H](O)[C@@H]3O)cccc21`, the Potency is 2.95 µM (active) in assay [1], > 46 µM in assay [5] and > 9.22 µM in assay [6]. Moreover, the activity change, negative = inhibition in assay [2] is 29.9%; in assay [3] it was 5.22%. For the same compound, the activity, negative = inhibition in assay [4] was 8.12%. Besides, the Potency entry in assay [7] and in assay [8] was “inactive” each time.
Take `CN(C)C[C@@H](O)c1ccc(Cl)c2ccccc12`: the Potency in assay [1] is > 11.4 µM; in assay [5], > 46 µM; in assay [6] it was > 9.22 µM. The figures for the activity change, negative = inhibition in assay [2] and in assay [3] were 13.3% and -4.99%, respectively. Moreover, in assay [4], the activity, negative = inhibition was 18.4%. Also, the Potency result in assay [7] and in assay [8] was “inactive” each time.

The values are drawn from PubChem BioAssay (NCATS).
